Activity calls are given as the source filed them.

In one test the target is Albumin (Bos taurus) (UniProt P02769). The test can be described thus: compounds binding labelled BSA control protein – biochemical, small-molecule microarray, Alexa647 label, 635/667 nm fluorescence, artefact control for SMM control protein annotation, profiling panel (AID 1118).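 Also: score merges 667 nm emission intensity and signal-to-noise per printed compound spot.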 Particulars: BSA-A647 binding, fluorescence 635 nm, higher = more signal.
Sequence of Albumin (Bos taurus) (P02769 whole entry, looked up): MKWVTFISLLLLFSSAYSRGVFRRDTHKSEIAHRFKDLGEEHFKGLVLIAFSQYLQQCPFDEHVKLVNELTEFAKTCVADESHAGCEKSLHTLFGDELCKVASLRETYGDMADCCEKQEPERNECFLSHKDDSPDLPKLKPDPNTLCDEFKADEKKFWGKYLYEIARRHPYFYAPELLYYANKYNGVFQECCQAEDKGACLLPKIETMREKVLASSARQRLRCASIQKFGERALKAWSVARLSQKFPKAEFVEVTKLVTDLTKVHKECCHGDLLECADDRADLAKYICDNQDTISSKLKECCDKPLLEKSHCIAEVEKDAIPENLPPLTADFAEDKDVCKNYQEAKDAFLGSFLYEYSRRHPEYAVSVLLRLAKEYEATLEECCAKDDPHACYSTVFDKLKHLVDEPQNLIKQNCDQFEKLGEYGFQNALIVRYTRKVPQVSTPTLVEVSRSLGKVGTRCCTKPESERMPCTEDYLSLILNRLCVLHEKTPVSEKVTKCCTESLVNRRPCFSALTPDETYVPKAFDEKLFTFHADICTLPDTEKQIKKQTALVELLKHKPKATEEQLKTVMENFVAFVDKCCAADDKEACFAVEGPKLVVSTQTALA
The nature of test [1]: probe aXIP binding to arrayed compounds – biochemical, NeuroSMM set, 635/667 nm fluorescence, primary screen (AID 1119).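 Also: probe is the protein aXip251-270 applied at 1 µg/mL to compound-printed slides; binding of probe to printed compounds measured as 667 nm fluorescence plus signal to noise.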 Particulars: small-molecule microarray, higher = more signal, called active from +8 up or from −8 down.
Test [2] in a line: probe aNOTCH3 binding on compound microarray – biochemical, small-molecule microarray, 635/667 nm fluorescence, primary screen (AID 1120).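 Also: probe is a biotin-tagged antibody raised against NOTCH3 rather than NOTCH3 protein; score merges spot fluorescence near 667 nm with spot signal to noise.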 The following applies: higher = more signal.
Test [3] in a line: probe aNOTCH2 binding on compound microarray – biochemical, small-molecule microarray, 635/667 nm fluorescence, primary screen (AID 1121).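 Also: score merges feature fluorescence read at 667 nm with its signal to noise.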 Particulars: higher = more signal.
The target in test [4] is Carbonic anhydrase 2 (Homo sapiens) (UniProt P00918). The test can be described thus: compounds binding carbonic anhydrase 2 – biochemical, small-molecule microarray, Alexa647-labelled CAII, profiling panel (AID 1122). The following applies: CAII-A647 binding fluorescence, higher = more signal.
Test [5] can be described thus: COS7 lysate on small-molecule microarray, probe aHis, 635 nm (AID 1123).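 Also: z-score combines 667nm fluorescence intensity with signal-to-noise per printed compound spot.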 Particulars: COS7 cell lysate, fluorescence, higher = more signal.
The nature of test [6]: probe aLAP1 signal on lysate-treated microarray – cell lysate, small-molecule microarray, COS7 lysate, primary screen (AID 1124).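 Also: lysate comes from COS7 cells expressing LAP1 and is applied at 0.3 µg/mL; score merges spot fluorescence near 667 nm with signal-to-noise over triplicate slides.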 Particulars: probe aLAP1, fluorescence, higher = more signal.
For a further test, the system named is Sam68 (KHDRBS1). The experiment in a line: compounds binding KHDRBS1 protein – biochemical, small-molecule microarray, 635 nm fluorescence, primary screen (AID 1125).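 Also: score merges 667 nm channel intensity with signal to noise over triplicate slides.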 Particulars: higher = more signal.
The test system of test [7] is Chordin-like protein 2 (CHRDL2). The experiment in a line: compounds binding chordin-like 2 – biochemical, small-molecule microarray, 635 nm fluorescence, primary screen (AID 1126).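 Also: printed compound slides probed with Chrdl2 protein at 4 µg/mL for 1 h at 4 C; score merges 667 nm emission intensity with signal to noise over three replicate slides.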 The following applies: fluorescence 635 nm, higher = more signal.
For test [8], the target named is Concanavalin-A (Canavalia ensiformis) (UniProt P02866). The test can be described thus: compounds binding concanavalin A lectin – biochemical, small-molecule microarray, Alexa647 label, 635 nm, artefact control for SMM control protein annotation, primary screen (AID 1127).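 Also: z combines 667 nm emission intensity with signal-to-noise across three replicate slides.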 The following applies: ConA-A647 binding fluorescence, higher = more signal.
Sequence of Concanavalin-A (Canavalia ensiformis) (P02866 whole entry, looked up): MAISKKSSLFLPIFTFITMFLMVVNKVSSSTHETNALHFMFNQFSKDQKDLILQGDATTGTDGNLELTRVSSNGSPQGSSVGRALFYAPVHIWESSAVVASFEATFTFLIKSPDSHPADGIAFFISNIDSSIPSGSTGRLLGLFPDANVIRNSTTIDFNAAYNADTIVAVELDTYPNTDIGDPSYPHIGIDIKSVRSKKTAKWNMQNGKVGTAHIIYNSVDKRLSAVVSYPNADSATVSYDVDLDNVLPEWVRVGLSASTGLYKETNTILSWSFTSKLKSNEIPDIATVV
A short description of test [9]: compounds binding Alexa647 anti-His antibody – biochemical, small-molecule microarray, 635 nm fluorescence, artefact control for SMM control protein annotation, primary screen (AID 1128).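 Also: score merges feature fluorescence with signal-to-noise for each printed compound spot.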 Particulars: higher = more signal.
In test [10] the test system is Human papillomavirus type 1a E7 protein (residues 1-88). The test can be described thus: HPV1a E7 small-molecule binders, primary screen, biochemical, small-molecule microarray, residues 1-88, 635 nm (AID 1129). The following applies: small-molecule microarray binding, fluorescence 635 nm; higher = more signal.
For test [11], the target named is Focal adhesion kinase 1 (Homo sapiens) (UniProt Q05397). The test can be described thus: PTK2 protein binding on printed compound slides – biochemical, small-molecule microarray, 635/667 nm fluorescence, BSA, DTT, primary screen (AID 1130).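 Also: composite of spot emission at 667 nm and signal to noise over triplicate slides.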 Particulars: 635 nm fluorescence, higher = more signal.
Sequence of Focal adhesion kinase 1 (Homo sapiens) (Q05397 whole entry, looked up): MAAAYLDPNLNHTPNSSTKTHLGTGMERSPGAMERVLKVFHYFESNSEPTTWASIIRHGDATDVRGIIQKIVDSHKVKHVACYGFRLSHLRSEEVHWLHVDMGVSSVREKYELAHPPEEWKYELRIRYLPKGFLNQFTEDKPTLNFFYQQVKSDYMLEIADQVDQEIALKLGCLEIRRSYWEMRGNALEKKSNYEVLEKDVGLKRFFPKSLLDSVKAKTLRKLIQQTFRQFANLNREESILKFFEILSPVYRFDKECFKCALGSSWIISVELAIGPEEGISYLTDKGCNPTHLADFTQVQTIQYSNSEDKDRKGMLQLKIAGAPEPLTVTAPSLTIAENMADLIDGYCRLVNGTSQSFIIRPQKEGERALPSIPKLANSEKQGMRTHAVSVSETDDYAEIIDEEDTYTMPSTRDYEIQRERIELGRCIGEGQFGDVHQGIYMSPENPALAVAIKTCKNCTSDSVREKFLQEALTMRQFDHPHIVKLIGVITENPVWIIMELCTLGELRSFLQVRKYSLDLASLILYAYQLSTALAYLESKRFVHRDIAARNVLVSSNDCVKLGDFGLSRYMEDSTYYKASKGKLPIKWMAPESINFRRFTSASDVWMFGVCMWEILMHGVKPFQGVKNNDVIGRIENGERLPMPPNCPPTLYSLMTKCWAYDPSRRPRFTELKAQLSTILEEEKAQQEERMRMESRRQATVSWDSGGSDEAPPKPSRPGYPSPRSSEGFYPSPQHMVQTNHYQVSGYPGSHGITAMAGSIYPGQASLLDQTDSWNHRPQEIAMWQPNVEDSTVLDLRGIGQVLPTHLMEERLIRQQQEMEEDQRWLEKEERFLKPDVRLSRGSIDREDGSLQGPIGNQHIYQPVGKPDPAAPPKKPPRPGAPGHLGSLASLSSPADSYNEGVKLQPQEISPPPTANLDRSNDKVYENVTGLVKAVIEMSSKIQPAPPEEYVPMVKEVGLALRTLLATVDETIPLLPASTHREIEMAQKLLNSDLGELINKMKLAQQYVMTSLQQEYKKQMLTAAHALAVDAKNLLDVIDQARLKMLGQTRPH
The subject of test [12] is Fibrinogen (Alexa647-labelled). The experiment in a line: Alexa647-fibrinogen binding to printed small molecules – biochemical, small-molecule microarray, 635/667 nm fluorescence, artefact control for SMM control-protein annotation, profiling panel (AID 1131).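 Also: z-score merges 667 nm fluorescence with per-spot signal-to-noise over triplicate slides.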 The following applies: fibrinogen-A647 binding fluorescence, higher = more signal.
Test [13] addresses Follistatin (Homo sapiens) (UniProt P19883). The experiment in a line: FST protein binding to printed compounds – biochemical, small-molecule microarray, 635/667 nm fluorescence, primary screen (AID 1132). The following applies: 635 nm fluorescence, higher = more signal.
Test [14] concerns the target Fibroblast growth factor 2 (Homo sapiens) (UniProt P09038). The experiment in a line: basic fibroblast growth factor binding to printed compounds – biochemical, small-molecule microarray, 635/667 nm fluorescence, primary screen (AID 1133). Particulars: FGF2, fluorescence 635/667, higher = more signal.
A short description of test [15]: JC-1 mitochondrial potential readout, lung cancer cells – cell-based, A549, JC-1 fluorescence, basal, 24 h, 100 nL, profiling panel (AID 1138).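 Also: A549 lung adenocarcinoma cells under basal conditions with no added stimulus; test concentration not given here.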 The following applies: higher = more signal.
The subject of the next test is Lefty1. The experiment in a line: Lefty1 protein binding to printed compounds – biochemical, small-molecule microarray, 635/667 nm fluorescence, primary screen (AID 1139). Particulars: fluorescence 635/667, higher = more signal.
The test system of test [16] is wheat germ agglutinin (Triticum aestivum), Alexa647-labelled. The experiment in a line: Alexa647-WGA lectin binding to printed small molecules – biochemical, small-molecule microarray, 635/667 nm fluorescence, artefact control for SMM control-protein annotation, profiling panel (AID 1140).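 Also: score merges 667 nm feature emission with signal to noise over triplicate slides.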 Particulars: WGA-A647 binding, 635 nm fluorescence, higher = more signal.
In test [17] the target is Luciferin 4-monooxygenase (Photinus pyralis) (UniProt P08659). The experiment in a line: inhibition of purified Photinus pyralis luciferase – biochemical, luminescence, purified enzyme, 2006 set, primary screen (AID 1141).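 Also: cell-free assay with purified firefly luciferase at 100 ng per well in PBS; test concentration not given here.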 Particulars: purified firefly luciferase, SteadyGlo luminescence, 30 min; higher = more signal, called active from +8 up or from −8 down.
Sequence of Luciferin 4-monooxygenase (Photinus pyralis) (P08659 whole entry, looked up): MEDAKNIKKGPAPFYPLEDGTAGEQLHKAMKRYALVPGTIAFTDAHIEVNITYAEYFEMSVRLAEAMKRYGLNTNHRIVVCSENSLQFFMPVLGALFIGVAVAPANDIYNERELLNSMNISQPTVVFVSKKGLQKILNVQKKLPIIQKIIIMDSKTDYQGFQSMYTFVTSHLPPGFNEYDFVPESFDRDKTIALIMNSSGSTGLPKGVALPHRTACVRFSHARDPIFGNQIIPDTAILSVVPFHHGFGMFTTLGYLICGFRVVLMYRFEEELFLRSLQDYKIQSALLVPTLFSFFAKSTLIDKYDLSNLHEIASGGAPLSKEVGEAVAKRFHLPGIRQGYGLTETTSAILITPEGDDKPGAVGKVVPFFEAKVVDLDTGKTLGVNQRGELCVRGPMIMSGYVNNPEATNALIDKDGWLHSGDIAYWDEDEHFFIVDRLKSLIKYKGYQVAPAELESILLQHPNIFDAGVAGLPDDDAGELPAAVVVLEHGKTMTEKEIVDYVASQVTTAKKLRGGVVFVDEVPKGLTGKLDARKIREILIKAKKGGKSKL

Sequence of Follistatin (Homo sapiens) (P19883 whole entry, looked up): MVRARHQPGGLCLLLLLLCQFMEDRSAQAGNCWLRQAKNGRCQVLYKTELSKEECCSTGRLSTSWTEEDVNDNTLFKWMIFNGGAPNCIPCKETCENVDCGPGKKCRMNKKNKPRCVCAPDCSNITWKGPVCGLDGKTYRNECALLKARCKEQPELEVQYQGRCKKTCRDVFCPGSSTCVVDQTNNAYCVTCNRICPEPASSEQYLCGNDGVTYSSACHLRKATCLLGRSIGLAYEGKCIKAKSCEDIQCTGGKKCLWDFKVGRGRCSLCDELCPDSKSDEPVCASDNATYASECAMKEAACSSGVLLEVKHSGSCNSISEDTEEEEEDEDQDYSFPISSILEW
Sequence of Fibroblast growth factor 2 (Homo sapiens) (P09038 whole entry, looked up): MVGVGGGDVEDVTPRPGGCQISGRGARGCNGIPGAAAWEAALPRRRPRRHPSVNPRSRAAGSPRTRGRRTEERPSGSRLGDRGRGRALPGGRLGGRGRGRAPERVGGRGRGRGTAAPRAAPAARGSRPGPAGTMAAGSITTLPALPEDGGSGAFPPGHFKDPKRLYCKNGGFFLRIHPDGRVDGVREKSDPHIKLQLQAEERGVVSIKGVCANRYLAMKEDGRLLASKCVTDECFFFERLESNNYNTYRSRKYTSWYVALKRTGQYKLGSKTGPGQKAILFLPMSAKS

Regarding `CCOC(=O)CCN1C(=O)[C@H]2[C@H]3[C@H](O)[C@H](O)CC(=NO[C@@H]4O[C@H](CO)[C@@H](O)[C@H](O)[C@H]4O)[C@H]3CC[C@H]2C1=O`, the composite z-score was 0.0221 with Albumin (Bos taurus); -0.15 in test [2]; -0.113 in test [3]; 0.197 in test [4]; 0.174 in [5]; -0.0363 in [6]. The composite z-score was found to be 0.201 in the test with Sam68 (KHDRBS1); 0.52 in test [7]; 0.487 in test [8]; 0.919 in test [9]; 0.544 in test [10]; 0.068 in test [11]. In addition, the composite z-score in test [12] was 0.551; in test [13], 0.0489; in [14], 0.599; in the test on Lefty1, 0.49; in [16] it was -0.104. Besides, the composite Z-score in [1] is -0.048 (inactive). The z-score was -0.658 in test [15] and 0.493 (inactive) in [17].

On to `COC(=O)[C@@H]1CC[C@H](C)[C@@H](c2ccc(C)cc2)N1C(=O)c1ccc(C=NO[C@@H](C)c2cc(-c3c(C)cc(C)cc3C)no2)cc1`, for which the composite z-score with Albumin (Bos taurus) was 0.432; in [2] it was -0.004; in test [3], -0.126; in test [4], 0.154; in test [5], -0.0142; in test [6] it was -0.207. The composite z-score in the test on Sam68 (KHDRBS1) is 1.2; in test [7], 0.306; in test [8] it was 0.894; in test [9], -0.637; in test [10], 0.706; in test [11], 0.137. Besides, the composite z-score in [12] came to 0.602; in test [13], 0.365; in test [14] it was 0.553; with Lefty1, 0.677; in [16] it was 0.0859. The composite Z-score in test [1] is -0.136 (inactive). The z-score is 1.65 in [15] and 0.195 (inactive) in test [17].

Consider `O=C1C2=CC[C@H]3C(=O)N(Cc4ccccc4)C(=O)[C@H]3[C@H]2[C@H](O)[C@@H]2O[C@H]12`, for which the composite z-score in the test with Albumin (Bos taurus) was -0.356; in [2], -0.199; in test [3], -0.167; in test [4], 0.0372; in test [5], -0.458; in [6] it was -0.11. For the same molecule, the composite z-score with Sam68 (KHDRBS1) was 0.085; in [7] it was 0.343; in test [8], -0.707; in test [9] it was 0.198; in test [10] it was 0.111; in test [11] it was -0.36. In addition, the composite z-score was 0.739 in test [12]; -0.267 in test [13]; -0.022 in test [14]; -0.423 with Lefty1; 0.254 in [16]. Besides, in test [1], the composite Z-score is 0.0144 (inactive). The z-score in test [15] was -0.447; in test [17], -0.174 (inactive).

Regarding `CCOC(=O)CCN1C(=O)[C@H]2[C@@H]3C(=CC[C@H]2C1=O)C(=O)[C@H]1O[C@H]1[C@H]3O`, the composite z-score is 0.375 with Albumin (Bos taurus); -0.313 in test [2]; -0.146 in [3]; 0.534 in [4]; -0.774 in test [5]; 0.0946 in test [6]. The composite z-score in the test on Sam68 (KHDRBS1) is -0.728; in [7] it was -0.23; in test [8] it was -0.666; in test [9], -0.705; in test [10], -0.307; in test [11], -0.336. Besides, the composite z-score in test [12] is -0.476; in [13], -1.02; in [14] it was -0.858; in the test on Lefty1, -0.762; in test [16], 0.243. Moreover, the composite Z-score in test [1] was -0.342 (inactive). In addition, the values for the z-score in test [15] and in test [17] were 0.736 and -1.04 (inactive), respectively.

As to `CC(CCN1CCCCc2nc(C)c(C)cc21)=NOC[C@@H](O)[C@H]1O[C@@H]2OC(C)(C)O[C@@H]2[C@H]1O`, the composite z-score was 0.814 with Albumin (Bos taurus); -0.0363 in [2]; -0.166 in test [3]; -0.378 in test [4]; -0.461 in [5]; -0.258 in test [6]. In addition, the composite z-score was 0.0948 in the test on Sam68 (KHDRBS1); 1.16 in test [7]; -0.0142 in test [8]; 3.04 in test [9]; -0.491 in test [10]; -0.319 in test [11]. In addition, the composite z-score in test [12] was 1.01; in [13] it was 0.416; in test [14], 0.937; in the test on Lefty1 it was 1; in [16], -0.163. For the same molecule, the composite Z-score in test [1] is -0.379 (inactive). Also, the z-score in test [15] was -0.584; in [17], 0.766 (inactive).

Take `COC(OC)[C@@H](C)[C@H](OC)[C@@H](C)[C@H](OC)c1ccccc1`: the composite z-score with Albumin (Bos taurus) is -0.355; in test [2] it was -0.0647; in [3], -0.15; in test [4], -0.552; in test [5], -0.729; in [6] it was -0.266. In addition, the composite z-score in the test with Sam68 (KHDRBS1) was -1.16; in test [7], 0.473; in [8], -0.18; in [9], -0.504; in test [10], 0.104; in test [11], -0.043. Moreover, the composite z-score in test [12] was -0.353; in [13], 0.144; in [14] it was 0.142; in the test with Lefty1 it was 0.253; in test [16], -0.0965. In test [1], the composite Z-score is 0.273 (inactive). In addition, the z-score in test [15] was 2.15; in [17] it was -1.67 (inactive).

The values are drawn from PubChem BioAssay.
